Assay outcomes deposited in PubChem BioAssay by National Center for Advancing Translational Sciences (NCATS).
G9a inh – inhibitors of human histone lysine methyltransferase G9a. G9a H3K9 monomethylation, AlphaScreen, 2 h. Potency, µM (doses to about 102 µM), without a hit: top-dose activity, negative = inhibition, usual class: inhibitors. AID 504332. Q96KQ7. hit rate 8.8% among 350,000; note: % is set by controls: 0 for no effect and ±100 for the full control effect; nearly all actives have a fitted effect of over 75% in size
Target sequence (Q96KQ7 913-1193 limits assumed): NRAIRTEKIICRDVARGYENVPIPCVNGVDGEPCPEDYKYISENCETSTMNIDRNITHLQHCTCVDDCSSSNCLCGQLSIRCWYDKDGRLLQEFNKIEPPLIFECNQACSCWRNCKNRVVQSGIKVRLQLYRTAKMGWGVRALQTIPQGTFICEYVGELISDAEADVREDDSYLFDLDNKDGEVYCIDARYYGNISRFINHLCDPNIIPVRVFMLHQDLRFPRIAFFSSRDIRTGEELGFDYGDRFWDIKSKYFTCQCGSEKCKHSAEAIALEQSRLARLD
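Compounds were preincubated with 20 nM G9a for 15 min, after which biotinylated H3K9 peptide (500 nM) and SAM (20 uM) started a 2 h room-temperature reaction. Monomethylated product was quantified by antibody-based AlphaScreen chemiluminescence.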
L3MBTL1 inh – L3MBTL1 (human) inhibition | Q9Y468 | hit rate 0.66% among 230,000 | AlphaScreen L3MBTL1–H3K9me1 peptide binding | Potency, µM (titrated, usually from 57.1 µM), inactives show top-dose activity, negative = inhibition, hits mostly inhibitors; note: % is set by controls: 0 for no effect and ±100 for the full control effect; nearly all actives have a fitted effect of over 60% in size
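L3MBTL1 50 nM + b-AHA-H3(1-15)K9me1 75 nM, 30 min RT; compound added, 30 min RT; streptavidin donor/Ni-chelate acceptor beads 10 ug/mL each final, 30 min RT dark; AlphaScreen read.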
HP1b binding inh – HP1-beta chromodomain-methylated histone interaction inhibition; AlphaScreen HP1-beta / biotin-H3K9me3 peptide binding; Potency, µM (titrated, usually from 114 µM), for the others: at the top dose activity change, negative = inhibition, usual class: inhibitors; hit rate 0.56% among 390,000; note: nearly all actives have a fitted effect of over 70% in size
Target sequence (P83916 whole entry, looked up): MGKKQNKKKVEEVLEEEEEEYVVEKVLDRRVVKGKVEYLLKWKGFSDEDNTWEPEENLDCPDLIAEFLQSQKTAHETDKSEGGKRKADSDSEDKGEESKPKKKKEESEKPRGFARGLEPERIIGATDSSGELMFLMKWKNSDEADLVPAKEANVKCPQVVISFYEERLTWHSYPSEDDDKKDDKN
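Compound inhibition of the preformed complex between 50 nM HP1-beta and 50 nM biotinylated H3K9me3 peptide was read by AlphaScreen. Buffer was PBS pH 7.4 with 0.01% Tween-20. Incubations ran 30 min at room temperature, with 10 ug/mL donor/acceptor beads.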
BAZ2B block – BAZ2B (human) inhibition; AlphaScreen BAZ2B-H3K14Ac peptide displacement; Q9UIF8; Potency, µM (highest dose often 114 µM), for the others: at the top dose activity change, negative = inhibition, most hits filed as inhibitors; hit rate 4.4% among 360,000; note: % is set by controls: 0 for no effect and ±100 for the full control effect; nearly all actives have a fitted effect of over 60% in size
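Compounds, titrated to a top concentration of 110 uM, were incubated 30 min at room temperature with preformed BAZ2B/acetyl-K14 H3 peptide complex (50 nM each). Proximity signal was measured by AlphaScreen after 20 min with beads.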
JMJD2A Tudor inh – inhibitors of human JMJD2A Tudor domain | AlphaScreen JMJD2A-Tudor / H3K4me3 peptide binding | hit rate 4.4% among 390,000 | AID 504339 | Potency, µM (top dose mostly 114 µM), for inactives: at the highest dose activity change, negative = inhibition, most hits filed as inhibitors | O75164; note: % is set by controls: 0 for no effect and ±100 for the full control effect; nearly all actives have a fitted effect of over 50% in size
The depositor's hits bear a star; ? = inconclusive; . = no result shown; ! = a repeat was not active; [ ] = remark or other dose. Shown are actives, neighbours in structure and some others; about 11% of the full set was active somewhere. Calls come from the whole dose curve; as a rule, active = well fitted inhibition curve with a large enough effect; inconclusive = small, poorly fitted or top-dose-only effect; inactive = no such curve, though single readings can be large or run the other way. Potency is the fitted concentration of half-maximal effect.

SMILES | G9a inh | L3MBTL1 inh | HP1b binding inh | BAZ2B block | JMJD2A Tudor inh
O=C(NS(=O)(=O)Nc1ccccc1)C1=C(N2CCCC2)COC1=O | . | -6% | 28% | . | 100µM*
CCOC(=O)c1sc(N(Cc2ccccc2)C(=O)CCl)nc1C | 40µM* | . | 85% | -30% | 12%
CCOC(=O)C1CCCN(Cc2nc(N)nc(Nc3ccc(OC)cc3)n2)C1 (stereo unspecified) | -8%[12.7 µM] | . | -22% | ? | 20µM*
Cc1cccc(OCc2n[nH]c(=S)n2-c2ccccc2)c1 | . | 0% | 7% | ? | ?
Cc1ccc2c(c1)c1c(n2C)-c2[nH]ncc2CC1 | ? | -7% | ? | 45µM* | ?
Cc1nc(SCC(=O)Nc2c(C)n(C)n(-c3ccccc3)c2=O)c(C#N)c(C)c1C | 19%[12.7 µM] | 2% | 71% | 10% | -9%
CC(C)(C)OC(=O)N/N=C/c1cccn1-c1ccc([N+](=O)[O-])cc1 | 8.9µM* | -2% | ? | ? | ?
COCCCNCCCCOc1ccc(OCc2ccccc2)cc1 | . | -14% | ? | 45µM* | 20µM*
CN(C)c1ccc(NC(=O)c2ccc(Cn3cc([N+](=O)[O-])cn3)cc2)cc1 | 14µM* | . | 45µM* | 25µM* | 50µM*
CC(C)c1nc2ccc(C(=O)NCc3ccc(N(C)C)cc3)cc2o1 | 16µM* | . | 1%[57 µM] | ? | ?
CCOCC(O)COc1ccc(NC(=O)CC[S+](C)C)cc1 (stereo unspecified) | -8%[12.7 µM] | . | . | . | .
COc1ccc(S(=O)(=O)NCc2ccccn2)cc1Br | . | 11% | 40% | 11% | -19%
CCN(CC)CCN1C(=O)C(=O)/C(=C(/O)c2ccncc2)C1c1ccccc1 (stereo unspecified) | 50µM* | 2% | 12% | -9% | -18%
CCOc1ccc(C2C(C(=O)Nc3ccccc3)=C(C)N=c3s/c(=C/c4cccc(OCC(=O)O)c4)c(=O)n32)cc1 (stereo unspecified) | 50µM* | 35µM* | 9% | ? | ?
CC(C)(C)NC(=O)[C@@H]1CN(Cc2cccnc2)CCN1C[C@@H](O)C[C@@H](Cc1ccccc1)C(=O)N[C@H]1c2ccccc2C[C@H]1O | . | . | 8% | . | 89µM*
COc1ccccc1/C=C/c1nc(S(=O)(=O)c2ccccc2)c(N(C)C)o1 | 35µM* | . | 69% | 71µM* | ?
Cc1ccc(NC(=O)Cn2c(C)cc(C)c(C#N)c2=O)cc1 | 1%[12.7 µM] | . | 28% | -1% | 10%
N#Cc1nc(-c2ccccc2)oc1N1CCCCC1 | ? | -12% | -19% | -33% | -16%
COc1ccc(CN(C)C(=O)Cn2cc(C)c(=O)[nH]c2=O)cc1OC | . | . | 29% | . | 79µM*
O=C(Nc1ccc2c(c1)OCO2)[C@@H]1[C@@H]2C(=O)N(C3CCCCC3)C(=O)[C@@H]2C2c3ccccc3C=CN21 (stereo partly specified) | 10µM* | -9% | . | 3% | .
C#CCOCCOCCOCCNc1nc(N2CCN(C(=O)[C@H](CCCN=C(N)N)n3cc(C(N)[C@@H](C)CC)nn3)CC2)nc(N2CCN(C(=O)[C@H](CC(N)=O)n3cc([C@@H](N)CC(N)=O)nn3)CC2)n1 (stereo partly specified) | . | -2% | 6% | . | 22µM*
COc1cc(C(=O)NS(=O)(=O)c2ccccc2C)ccc1Cc1cn(C)c2ccc(NC(=O)OC3CCCC3)cc12 | ? | . | . | 50µM* | .
CN1CCN(c2ncc3nc(-c4ccc(Cl)cc4)c(=O)n(CCC#N)c3n2)CC1 | 4%[12.7 µM] | . | . | . | .
N#CC1=C(N)C(C#N)(C#N)[C@H](c2cccnc2)[C@H]2CN(C(=O)OCc3ccccc3)CC=C12 | 50µM* | -14% | 29% | -21% | -9%
CCOC(=O)CSc1nnc2n(Cc3ccccc3)c(=O)c3c4c(sc3n12)CCC4 | 40µM* | 8% | -26% | 1% | -15%[11.4 µM]
SMILES | G9a inh | L3MBTL1 inh | HP1b binding inh | BAZ2B block | JMJD2A Tudor inh
Cc1ncoc1C(=O)N1CCc2c([nH]c3ccccc23)C1C1CCCCC1 (stereo unspecified) | . | -4% | -2% | 25µM* | ?
O=C(NNS(=O)(=O)c1ccc(Cl)cc1)c1cccs1 | 4%[12.7 µM] | 5% | 34% | ? | 1%
O=C(O)c1cccc(N2C(=O)c3ccc4c5c(ccc(c35)C2=O)C(=O)N(c2cccc(C(=O)O)c2)C4=O)c1 | 13%[12.7 µM] | . | 1% | ? | -28%
CCOc1ccccc1-c1ccc(C(=O)O)o1 | 1%[135 µM] | . | . | . | .
COc1ccc(CCCc2nnc(SCC(=O)Nc3ccc(Cl)cc3)o2)cc1 | -34%[59 µM] | . | 22% | -7% | ?
Cc1cc(C)nc(NC(=O)/C=C/c2ccccc2Cl)n1 | -17%[59 µM] | -3% | 34% | 7% | 4%
COc1ccc(-n2c(C)cc(C(=O)CSc3ccc(NC(C)=O)cc3)c2C)cc1 | ? | ? | ? | 45µM* | ?
CC(C)Oc1cccc(C(=O)NC(=S)Nc2ccc(N3CCN(C)CC3)cc2)c1 | . | -16% | ? | 40µM* | 50µM*
Cc1ccc(/C=N/Nc2cccc(C(=O)O)c2)s1 | ? | -21% | 5% | -35% | ?
CCOc1ccc(OCC)c(NC(=O)c2cc(S(=O)(=O)N3CCc4ccccc43)cn2C)c1 | 2%[59 µM] | . | 32% | 1% | -8%
O=C1C(c2ccc(F)cc2)N(CCc2ccccc2)C(=O)CN1C1CCCCCC1 (stereo unspecified) | 8%[59 µM] | . | 21% | -1% | -4%
CCOC(=O)c1c(C)n(C)c2cc(Br)c(O)c(O)c12 | 0.35µM* | 0% | ? | -3% | 10µM*
O=C(CSc1ccc2nnc(-c3cccc(F)c3)n2n1)NCc1ccco1 | -9% | -2% | 9% | -35% | -29%
Cc1ccccc1NC1(C#N)C(=O)Nc2ccccc21 (stereo unspecified) | 13% | . | 17% | ? | -30%
O=c1c(-c2cccc([N+](=O)[O-])c2)[n+]([O-])c2ccccc2n1O | ? | . | -1% | ? | 56µM*
CN(Cc1cccs1)C(=O)COC(=O)CNC(N)=O | 9% | . | 52% | -5% | 8%
CC(C)(C)C(=O)Nc1cccc(C(=O)OCc2cc(=O)n3nc(C4CC4)sc3n2)c1 | ? | . | 24% | -18% | -8%
CCOC(=O)c1ccc(NC(=O)C(CC)Sc2nc3ncccc3[nH]2)cc1 (stereo unspecified) | ? | . | 30% | -4% | -13%
O=C(CNCc1ccccc1Cl)Nc1ccccc1N1CCCCC1 | 10µM* | 17% | ? | 22µM* | 22µM*
COc1ccc(C(=O)Nc2nc3ccccc3s2)c(OC)c1 | -17% | . | 15% | -17% | 20µM*
CCOC(=O)C1CCCN(C(=S)Nc2ccc(OC)cc2)C1 (stereo unspecified) | -6% | 15% | 53% | 3% | -4%
Cc1c(OC(C)C(=O)NCc2ccccn2)ccc2c3c(c(=O)oc12)CCC3 (stereo unspecified) | 21% | . | 41% | -4% | -20%
COc1ccc(C2NCCc3c2[nH]c2ccccc32)cc1COc1ccc(F)cc1 (stereo unspecified) | ? | -14% | ? | 35µM* | 40µM*
COc1ccc(NC(=O)c2cc3c(s2)-c2c(C)cccc2OC3)cc1Cl | ? | . | 11% | -3% | -33%
OC(COc1ccccc1Cl)CN1CCN(CC(O)COc2ccccc2Cl)CC1 (stereo unspecified) | -45%[59 µM] | -8% | -23% | -32% | -14%
Cc1ccc(O)cc1 | 6%[2.33 µM] | . | . | . | .
O=C(CNCC1CCCCC1)Nc1ccc(N2CCCCC2)cc1 | 22µM* | ? | . | 28µM* | .
Cc1ccccc1-c1nc(CS(=O)CC(=O)NCc2ccccc2)c(C)o1 (stereo unspecified) | 50µM* | . | 19% | -16% | -29%
